From PubChem
SW480 rereplic: induces DNA re-replication in SW480 colon adenocarcinoma cells | AID 624297 | SW480 DNA re-replication, Hoechst DNA content imaging, 48 h | actives 1.8% (n = 340,000) | Potency, µM (highest dose often 46.1 µM), inactives show at the top dose re-replication activation, most hits filed as activators; note: % of control where 0% means no effect; nearly all actives have a fitted effect of over 55% in size
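First, 250 cells per well were seeded. Next, compound or vehicle (23 nL) was pinned in, plates sat 48 hr at 37 C. Finally Hoechst was added for 40 min before fluorescence scanning.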
KB-3-1 tox: KB-3-1 parental cell cytotoxicity; Potency, µM (top dose mostly 46.1 µM), usual class: cytotoxic; KB-3-1 viability, CellTiter-Glo ATP luminescence, 72 h; actives 1.4% (n = 400,000); AID 1347075; note: % is set by controls: 0 for no effect and ±100 for the full control effect; nearly all actives have a fitted effect of over 60% in size
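Using CellTiter-Glo luminescence, growth of non-resistant KB-3-1 adenocarcinoma cells is assessed 72 h after pin-tool compound addition at 37 °C. Normalized responses across the concentration series yield fitted curves.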
KB-V1 cytotox: kills drug-selected multidrug resistant KB-V1 cells; actives 3.4% (n = 400,000); KB-V1 MDR cells viability, CellTiter-Glo, 72 h; Potency, µM (series often up to 46.1 µM), most hits filed as cytotoxic; note: % is set by controls: 0 for no effect and ±100 for the full control effect; nearly all actives have a fitted effect of over 60% in size
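KB-V1 cells (P-gp-expressing MDR subline of KB-3-1) in phenol-red-free DMEM with 10% FBS were exposed to library compounds over a concentration series for 72 h at 37 degrees C. Viability read by CellTiter-Glo luminescence; concentration-effect curves fitted after normalization.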
PTAP TSG101 blk: blocks PTAP/TSG101 interaction to inhibit HIV-1 budding; Q99816; Fluorescence polarization, FITC-PTAP peptide / Tsg101 binding; Potency, µM (series often up to 115 µM), for inactives: at the highest dose activity change, negative = inhibition, most hits filed as inhibitors; 340,000 tested, under 10 active; active = well fitted inhibition curve with a large enough effect in the main read-out, with a control signal flat, not every such curve was filed as active; inconclusive = small, poorly fitted or top-dose-only effect, or effect the other way, or a change in a side signal; inactive = no such curve, though single readings can be large or run the other way; note: % of control where 0% means no effect
Target sequence (Q99816 whole entry, looked up): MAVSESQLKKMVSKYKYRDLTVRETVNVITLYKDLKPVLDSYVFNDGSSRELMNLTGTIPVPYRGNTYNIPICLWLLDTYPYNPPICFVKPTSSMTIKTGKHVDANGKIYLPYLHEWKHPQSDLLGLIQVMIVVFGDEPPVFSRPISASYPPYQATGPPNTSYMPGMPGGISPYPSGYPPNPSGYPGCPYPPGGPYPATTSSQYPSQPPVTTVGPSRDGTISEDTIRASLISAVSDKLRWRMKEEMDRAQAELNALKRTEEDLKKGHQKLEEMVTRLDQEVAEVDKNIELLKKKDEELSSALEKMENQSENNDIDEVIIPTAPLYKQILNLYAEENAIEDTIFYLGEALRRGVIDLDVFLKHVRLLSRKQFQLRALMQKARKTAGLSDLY
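Steps: Tsg101 binding domain dispensed (10 uM final), compounds pinned in DMSO, FITC-labeled PTAP-motif peptide added (50 nM final); after 20 min binding at room temperature, polarization measured.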
MCF10A rerep: DNA re-replication induction in MCF 10a cells. MCF 10A DNA re-replication, Hoechst nuclear intensity, 48 h. Potency, µM (doses to about 46.1 µM), inactives show at the top dose activity, positive = re-replication, actives largely listed as activators. actives 2.9% (n = 350,000); note: % of control where 0% means no effect; nearly all actives have a fitted effect of over 50% in size
PINK1 modulator: changes PINK1 expression | PINK1 immunofluorescence, high-content cytometry, 24 h | Potency, µM (top dose mostly 76.6 µM), for the others: top-dose activation (PINK1 increase), usual class: activators | actives 0.2% (n = 410,000) | AID 624263; active = well fitted activation curve with a large enough effect; inconclusive = small, poorly fitted or top-dose-only effect; cell line not stated here; note: % of control where 0% means no effect; nearly all actives have a fitted effect of over 65% in size
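Stable cell line treated 24 h with compounds at 5 concentrations (CCCP controls), then fixed and immunostained for PINK1 plus nuclear and cell stains; PINK1 immunofluorescence quantified by laser-scanning microplate cytometry.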
* marks the source's active call; other numbers are inactive results; i = inactive; ? = inconclusive; · = not tested or not shown; [ ] = another dose, or the depositor's remark. Most compounds without a hit are left out; they make up all but 6.8% or so of the library. Unless noted, calls come from the whole dose curve; as a rule, active = well fitted curve in the direction sought with a large enough effect; inconclusive = small, poorly fitted or top-dose-only effect, or another doubt; inactive = no such curve, though single readings can be large; an effect the other way counts as inactive or inconclusive. Potency is the fitted concentration of half-maximal effect.

SMILES	SW480 rereplic	KB-3-1 tox	KB-V1 cytotox	PTAP TSG101 blk	MCF10A rerep	PINK1 modulator
Cc1ccc(S(=O)(=O)c2cn(C)c3cc(N4CCN(C)CC4)c(F)cc3c2=O)c(C)c1	1.64µM*	i	i	-4.3%	-2.2%	4.0%
O=C(NCc1ccccc1)C(=O)Nc1nc(C23CC4CC(CC(C4)C2)C3)cs1	?	?	7.31µM*	-1.0%	?	?
C/C(=N\NC(=O)C(N)=O)c1ccc(NC(=O)c2cccs2)cc1	2.4%	i	i	-5.0%	1.6%	-0.2%
Cn1c(=O)[nH]c(=O)c2c1nc(N1CCCC1)n2CCCSc1nc2ccccc2o1	-5.6%	i	i	-8.7%	12.4%	-0.8%
CCC1CN(CCNC(=O)c2cccc(C(=O)OC)c2)Cc2cc(OC)ccc2O1 (centres undefined)	·	·	·	·	·	-0.3%
COc1ccc(-c2oc3cc(O)c(OC)c(O)c3c(=O)c2OC)cc1O	?	0.82µM*	0.651µM*	-2.6%	?	10.9%
CC(=O)N1CCc2c(sc3c2c(=O)n(-c2cccc(Cl)c2C)c(=O)n3Cc2ccccc2C)C1	·	?	i	·	·	-0.5%
Cc1cc(SC(C)C(=O)Nc2ncc(Cl)cc2Cl)nc2ccccc12 (centres undefined)	-2.9%	i	18.4µM*	-0.6%	?	7.3%
O=S(=O)(NC1c2cccc3cccc(c23)C1N1CCN(CCO)CC1)c1ccccc1 (centres undefined)	5.9%[9.22 µM]	?	?	-1.2%	23.1µM*	-2.4%
CCOC(=O)CN1C(=O)C(Sc2n[nH]c(-c3cccc(C)c3)n2)CCc2ccccc21 (centres undefined)	-1.3%	i	20.6µM*	-1.6%	-3.3%	3.0%[38.3 µM]
COc1ccc(N(C(=O)c2snc(C(N)=O)c2N)C(C(=O)NCc2ccccc2)c2ccc(O)cc2)cc1 (centres undefined)	-0.6%	i	i	-9.9%	?	3.4%
Cc1cccc(C)c1OCc1cc(C(=O)N2CCCC2c2nonc2C)no1 (centres undefined)	?	i	i	-1.9%	8.2µM*	-1.5%
CCN(CC)c1nc(N)c2c(N)nc3c(c2c1C#N)CC(c1ccccc1)O3 (centres undefined)	?	i	20.6µM*	-7.8%	20.6µM*	-0.9%[38.3 µM]
CCC(C)C(NC(=O)C1CCC(C)CC1)C(=O)NCc1cccnc1 (centres undefined)	-10.2%	i	i	-3.7%	17.8%	1.6%
CC(/C=C1\SC(=Nc2cccnc2)NC1=O)=C\c1ccccc1	21.5%[9.22 µM]	16.4µM*	8.2µM*	-0.8%	1.64µM*	13.3%
O=c1c2oc3ccccc3c2n(Cc2ccc(Cl)cc2)c(=O)n1Cc1ccccc1	·	i	?	·	·	2.6%
Cc1ccc2oc(=O)n(Cc3ccccc3Cl)c2c1	·	i	i	·	·	5.0%
Cc1nc([N+](=O)[O-])c(C(=O)OCc2ccccc2Br)n1C	-9.1%	?	20.6µM*	0.0%	-1.6%	1.6%
COCCNC(=O)/C(C#N)=C/c1c(N2CCCCCC2)nc2c(C)cccn2c1=O	?	i	i	-1.6%	-1.7%	-1.2%
O=C(CCSCCc1ccccn1)Nc1c(F)cc(F)cc1Br	0.5%	i	16.4µM*	-5.9%	?	-0.1%
CCC(CC)C(=O)N(C)c1c(C)nc2c(OCc3ccccc3C(=O)OC)cccn12	·	i	i	·	·	1.5%
COc1cccc(C2=NN(S(C)(=O)=O)C(c3cn(-c4ccccc4)nc3-c3cccs3)C2)c1 (centres undefined)	·	i	i	·	·	-0.3%
C/C(=N\NC(=O)c1cc(Cl)ccc1O)c1ccc(Br)s1	·	?	20.6µM*	-1.3%	?	0.2%
S=C(NCCc1ccccn1)Nc1cc(Cl)cc(Cl)c1	5.6%	i	i	0.2%	?	-1.4%
Cc1ccccc1Oc1cc(-n2ncc(Cl)c(Cl)c2=O)ncn1	?	14.6µM*	i	-3.3%	0.731µM*	2.3%
O=C(c1cc2sccc2n1Cc1ccccc1)N1CCc2ccccc21	-5.4%	i	10.3µM*	-6.6%	-7.0%	-0.5%[38.3 µM]
Cc1ccc(NC(=O)Cn2cnc3onc(-c4ccc(F)cc4)c3c2=O)c(Cl)c1	·	i	?	·	·	-1.3%
CCc1nnc(NC(=O)CSc2nnc(-c3ccncc3)n2C)s1	-1.8%	i	i	-2.8%	-1.5%	-1.4%
